# Reference: the supplement of paper PMC8728848
# Shown is part of a subset that was picked to be rich in the strongest signals.
# Key:
# Test in all cases: glycan array binding signal (z-score within array); higher = stronger binding
# Settings in all cases: glycan notation: IUPAC condensed, linker removed
# [1] = target: Fuc(a1-2)Gal(b1-3)GalNAc(a1-3)[Fuc(a1-2)]Gal(b1-4)GlcNAc
# In short: (§1)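 Negative Z-scores can be read as non-binding. The Z-score is calculated within each array and then averaged across arrays of one protein sequence at different concentrations or buffers and across linkers. Arrays, 3228 in all, were curated from the Consortium for Functional Glycomics database and kept only where the protein sequence was available.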
# [2] = target: Fuc(a1-2)Gal(b1-3)GalNAc(b1-3)Gal
# In short: as §1
# [3] = target: Fuc(a1-2)Gal(b1-3)GalNAc(b1-4)[Neu5Ac(a2-3)]Gal(b1-4)Glc
# In short: as §1
# [4] = target: Fuc(a1-2)Gal(b1-3)GlcNAc(b1-2)Man(a1-3)[Fuc(a1-2)Gal(b1-3)GlcNAc(b1-2)Man(a1-6)]Man(b1-4)GlcNAc(b1-4)[Fuc(a1-6)]GlcNAc
# In short: as §1
# [5] = target: Fuc(a1-2)Gal(b1-3)[Fuc(a1-4)]GlcNAc(b1-2)Man(a1-3)[Fuc(a1-2)Gal(b1-3)[Fuc(a1-4)]GlcNAc(b1-2)Man(a1-3)]Man(b1-4)GlcNAc(b1-4)GlcNAc
# In short: as §1
# Fuc(a1-2)Gal(b1-4)Glc6S = target: Fuc(a1-2)Gal(b1-4)Glc6S
# In short: as §1
# [6] = target: Fuc(a1-2)Gal(b1-4)GlcNAc(b1-2)Man(a1-3)[Fuc(a1-2)Gal(b1-4)GlcNAc(b1-2)Man(a1-6)]Man(b1-4)GlcNAc(b1-4)[Fuc(a1-6)]GlcNAc
# In short: as §1
# [7] = target: Fuc(a1-2)Gal(b1-4)GlcNAc(b1-3)Gal(b1-4)GlcNAc(b1-2)Man(a1-3)[Fuc(a1-2)Gal(b1-4)GlcNAc(b1-3)Gal(b1-4)GlcNAc(b1-2)Man(a1-6)]Man(b1-4)GlcNAc(b1-4)GlcNAc
# In short: as §1
# [8] = target: Fuc(a1-2)Gal(b1-4)[Fuc(a1-3)]GlcNAc(b1-3)GalNAc
# In short: as §1
# [9] = target: Fuc(a1-2)Gal6S(b1-3)GlcNAc6S
# In short: as §1
# [10] = target: Fuc(a1-2)[Gal(a1-3)]Gal(b1-4)GlcNAc(b1-3)[Fuc(a1-2)[Gal(a1-3)]Gal(b1-4)GlcNAc(b1-6)]GalNAc
# In short: as §1
# [11] = target: Fuc(a1-2)[Gal(a1-3)]Gal(b1-4)[Fuc(a1-3)]Glc
# In short: as §1
# [12] = target: Fuc(a1-2)[GalNAc(a1-3)]Gal(b1-3)GlcNAc(b1-6)GalNAc
# In short: as §1
# [13] = target: Fuc(a1-2)[GalNAc(a1-3)]Gal(b1-4)Glc
# In short: as §1
# [14] = target: Fuc(a1-2)[GalNAc(a1-3)]Gal(b1-4)GlcNAc
# In short: as §1
# [15] = target: Fuc(a1-2)[GalNAc(a1-3)]Gal(b1-4)GlcNAc(b1-2)Man
# In short: as §1
# [16] = target: Fuc(a1-3)[Gal(b1-4)]GlcNAc(b1-3)Gal(b1-4)[Fuc(a1-3)]GlcNAc
# In short: as §1
# [17] = target: Fuc(a1-3)[Gal(b1-4)]GlcNAc(b1-6)GalNAc
# In short: as §1
# [18] = target: Fuc(a1-3)[Gal3S(b1-4)]GlcNAc6S
# In short: as §1
# Fuc(a1-4)GlcNAc = target: Fuc(a1-4)GlcNAc
# In short: as §1
# Gal(b1-3)Gal = target: Gal(b1-3)Gal
# In short: as §1
# Gal(b1-3)Gal(b1-4)GlcNAc = target: Gal(b1-3)Gal(b1-4)GlcNAc
# In short: as §1
# [19] = target: Gal(b1-3)GalNAc(a1-3)[Fuc(a1-2)]Gal(b1-4)GlcNAc
# In short: as §1
# [20] = target: Gal(b1-3)GlcNAc(b1-3)Gal(b1-4)GlcNAc(b1-6)[Gal(b1-3)GlcNAc(b1-3)]Gal(b1-4)Glc
# In short: as §1
# [21] = target: Gal(b1-3)[Neu5Ac(a2-6)]GlcNAc(b1-4)Gal(b1-4)Glc
# In short: as §1
# Gal(b1-4)Gal = target: Gal(b1-4)Gal
# In short: as §1
# [22] = target: Gal(b1-4)GlcNAc(b1-2)Man(a1-3)[GlcNAc(b1-4)][Gal(b1-4)GlcNAc(b1-2)Man(a1-6)]Man(b1-4)GlcNAc(b1-4)GlcNAc
# In short: as §1
# [23] = target: Gal(b1-4)GlcNAc(b1-2)[Gal(b1-4)GlcNAc(b1-6)]Man(a1-6)[Gal(b1-4)GlcNAc(b1-2)Man(a1-3)]Man(b1-4)GlcNAc(b1-4)GlcNAc
# In short: as §1
# [24] = target: Gal(b1-4)GlcNAc(b1-2)[Gal(b1-4)GlcNAc(b1-6)]Man(a1-6)[Gal(b1-4)GlcNAc(b1-2)Man(a1-3)]Man(b1-4)GlcNAc(b1-4)[Fuc(a1-6)]GlcNAc
# In short: as §1
# [25] = target: Gal(b1-4)GlcNAc(b1-3)Gal(b1-4)GlcNAc
# In short: as §1
binder,measurement,setting,value
SabA (Helicobacter pylori) (protein) MGSSHHHHHHSSGLVPRGSHMENLYFQGEDNGFFVSAGYQIGEAVQMVKNTGELKNLNEKYEQLSQYLNQVASLKQSIQNANNIELVNSSLNYLKSFTNNNYNSTTQSPIFNAVQAVITSVLGFWSLYAGNYFTFFVGKKVGDSGQPASVQGNPPFKTIIENCSGIENCAMDQTTYDKMKKLAEDLQAAQTNSATKGNNLCALSGCAATDSTSNPPNSTVSNALNLAQQLMDLIANTKTAMMWKNIVISGVSNTSGAITSTNYPTQYAVFNNIKAMIPILQQAVTLSQSNHTLSASLQAQATGSQTNPKFAKDIYTFAQNQKQVISYAQDIFNLFNSIPAEQYKYLEKAYLKIPNAGSTPTNPYRQVVNLNQEVQTIKNNVSYYGNRVDAALSVARDVYNLKSNQAEIVTAYNDAKTLSEEISKLPHNQVNTKDIVTLPYDKNAPAAGQSNYQINPEQQSNLNQALAAMSNNPFKKVGMISSQNNNGA,glycan array binding signal (z-score),[1],0.026
same,glycan array binding signal (z-score),[2],-0.181
same,glycan array binding signal (z-score),[3],0.208
same,glycan array binding signal (z-score),[4],1.55
same,glycan array binding signal (z-score),[5],3.91
same,glycan array binding signal (z-score),Fuc(a1-2)Gal(b1-4)Glc6S,0.21
same,glycan array binding signal (z-score),[6],2.49
same,glycan array binding signal (z-score),[7],0.579
same,glycan array binding signal (z-score),[8],2.43
same,glycan array binding signal (z-score),[9],3.74
same,glycan array binding signal (z-score),[10],2.78
same,glycan array binding signal (z-score),[11],-0.48
same,glycan array binding signal (z-score),[12],-0.962
same,glycan array binding signal (z-score),[13],-0.596
same,glycan array binding signal (z-score),[14],-0.145
same,glycan array binding signal (z-score),[15],-0.319
same,glycan array binding signal (z-score),[16],1.26
same,glycan array binding signal (z-score),[17],1.95
same,glycan array binding signal (z-score),[18],-0.083
same,glycan array binding signal (z-score),Fuc(a1-4)GlcNAc,2.89
same,glycan array binding signal (z-score),Gal(b1-3)Gal,-0.298
same,glycan array binding signal (z-score),Gal(b1-3)Gal(b1-4)GlcNAc,-0.637
same,glycan array binding signal (z-score),[19],-0.576
same,glycan array binding signal (z-score),[20],-0.24
same,glycan array binding signal (z-score),[21],0.532
same,glycan array binding signal (z-score),Gal(b1-4)Gal,0.204
same,glycan array binding signal (z-score),[22],-0.111
same,glycan array binding signal (z-score),[23],0.291
same,glycan array binding signal (z-score),[24],0.877
same,glycan array binding signal (z-score),[25],-0.924
